Measured values reported in PubChem BioAssay (NCATS).
Inconclusive results are not listed. Calls of active or inactive are those of the source. Calls follow the shape of the dose curve; as a rule, active = well fitted curve in the direction sought with a large enough effect; inconclusive = small, poorly fitted or top-dose-only effect, or another doubt; inactive = no such curve, though single readings can be large; an effect the other way counts as inactive or inconclusive.

What was measured:
[1] = Quantitative High-Throughput drug screen in 47 multiple myeloma cell lines against the NCATS MIPE library collection: JJN3_DSMZ cell viability assay (AID 1918966; also: nearly all actives have a fitted effect of over 50% in size; also: potency is read from the fitted curve at half-maximal effect)
Summary of the method: (§1)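 Inhibition of cell viability is measured here. Each line was plated at 500 cells per well, treated with MIPE 4.0 drugs, kept 48 hours at 37C, then assayed for ATP content by CellTiter-Glo luminescence.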

[2] = Quantitative High-Throughput drug screen in 47 multiple myeloma cell lines against the NCATS MIPE library collection: H1112_PLB cell viability assay (AID 1918967; also: nearly all actives have a fitted effect of over 30% in size; also: potency is read from the fitted curve at half-maximal effect)
Summary of the method: as §1

[3] = Quantitative High-Throughput drug screen in 47 multiple myeloma cell lines against the NCATS MIPE library collection: Karpas25_ECACC cell viability assay (AID 1918968; also: nearly all actives have a fitted effect of over 35% in size; also: potency is read from the fitted curve at half-maximal effect)
Summary of the method: as §1

[4] = Quantitative High-Throughput drug screen in 47 multiple myeloma cell lines against the NCATS MIPE library collection: KMS27_JCRB cell viability assay (AID 1918970); conditions: KMS27 myeloma cells, CellTiter-Glo ATP viability, 48 h; viability (% of DMSO): at 45.8 µM (top of the series); also: nearly all actives have a fitted effect of over 30% in size; also: potency is read from the fitted curve at half-maximal effect
Summary of the method: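 CellTiter-Glo luminescence after 48 h drug exposure at 37 °C; 500 cells/well, 1536-well format, pin-tool compound addition; DMSO = 100%, media-only = 0% viability.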

[5] = Quantitative High-Throughput drug screen in 47 multiple myeloma cell lines against the NCATS MIPE library collection: KMS12BM_JCRB cell viability assay (AID 1918971); also: nearly all actives have a fitted effect of over 35% in size; also: potency is read from the fitted curve at half-maximal effect
Summary of the method: (§2)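 qHTS of the MIPE 4.0 collection: 500 myeloma cells/well, 48 h drug exposure at 37C in 5% CO2, then CellTiter-Glo for 5 min at room temperature before luminescence reading.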

[6] = Quantitative High-Throughput drug screen in 47 multiple myeloma cell lines against the NCATS MIPE library collection: KMS12PE_JCRB cell viability assay (AID 1918972); also: nearly all actives have a fitted effect of over 30% in size; also: potency is read from the fitted curve at half-maximal effect
Summary of the method: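 Steps: seed 500 cells per well; pin-transfer MIPE 4.0 library; incubate 48 h at 37C, 5% CO2, humidified; add CellTiter-Glo, 5 min room temperature; read luminescence.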

[7] = Quantitative High-Throughput drug screen in 47 multiple myeloma cell lines against the NCATS MIPE library collection: KMS26_JCRB cell viability assay (AID 1918975); also: nearly all actives have a fitted effect of over 45% in size; also: potency is read from the fitted curve at half-maximal effect
Summary of the method: as §2

[8] = Quantitative High-Throughput drug screen in 47 multiple myeloma cell lines against the NCATS MIPE library collection: MMM1_PLB cell viability assay (AID 1918976); also: nearly all actives have a fitted effect of over 35% in size; also: potency is read from the fitted curve at half-maximal effect
Summary of the method: (§3)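 Inhibition of viability over 48 h was scored by ATP content (CellTiter-Glo) in 500-cell wells. Zero and full viability were defined by media-only and DMSO-only wells.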

[9] = Quantitative High-Throughput drug screen in 47 multiple myeloma cell lines against the NCATS MIPE library collection: OCIMY1_PLB cell viability assay (AID 1918979); also: nearly all actives have a fitted effect of over 35% in size; also: potency is read from the fitted curve at half-maximal effect
Summary of the method: as §3

[10] = Quantitative High-Throughput drug screen in 47 multiple myeloma cell lines against the NCATS MIPE library collection: MM1R_ATCC cell viability assay (AID 1918981); also: nearly all actives have a fitted effect of over 35% in size; also: potency is read from the fitted curve at half-maximal effect
Summary of the method: as §3

[11] = Quantitative High-Throughput drug screen in 47 multiple myeloma cell lines against the NCATS MIPE library collection: LP1_DSMZ cell viability assay (AID 1918982); also: nearly all actives have a fitted effect of over 35% in size; also: potency is read from the fitted curve at half-maximal effect
Summary of the method: as §3

[12] = Quantitative High-Throughput drug screen in 47 multiple myeloma cell lines against the NCATS MIPE library collection: KMS28PE_JCRB cell viability assay (AID 1918983); also: nearly all actives have a fitted effect of over 35% in size; also: potency is read from the fitted curve at half-maximal effect
Summary of the method: as §3

[13] = Quantitative High-Throughput drug screen in 47 multiple myeloma cell lines against the NCATS MIPE library collection: KMS34_JCRB cell viability assay (AID 1918985); also: potency is read from the fitted curve at half-maximal effect; nearly all actives have a fitted effect of over 40% in size
Summary of the method: as §3

[14] = Quantitative High-Throughput drug screen in 47 multiple myeloma cell lines against the NCATS MIPE library collection: MOLP8_DSMZ cell viability assay (AID 1918977); also: potency is read from the fitted curve at half-maximal effect; nearly all actives have a fitted effect of over 45% in size
Summary of the method: as §3

[15] = Quantitative High-Throughput drug screen in 47 multiple myeloma cell lines against the NCATS MIPE library collection: NCIH929_DSMZ cell viability assay (AID 1918978); also: nearly all actives have a fitted effect of over 35% in size; also: potency is read from the fitted curve at half-maximal effect
Summary of the method: as §3

[16] = Quantitative High-Throughput drug screen in 47 multiple myeloma cell lines against the NCATS MIPE library collection: MM1S_ATCC cell viability assay (AID 1918980); also: potency is read from the fitted curve at half-maximal effect; nearly all actives have a fitted effect of over 45% in size
Summary of the method: as §3

[17] = Quantitative High-Throughput drug screen in 47 multiple myeloma cell lines against the NCATS MIPE library collection: L363_DSMZ cell viability assay (AID 1918984); conditions: L363 myeloma viability, CellTiter-Glo ATP luminescence, 48 h; viability (% of control): at 45.8 µM (top of the series); also: nearly all actives have a fitted effect of over 40% in size; also: potency is read from the fitted curve at half-maximal effect
Summary of the method: as §3

[18] = Quantitative High-Throughput drug screen in 47 multiple myeloma cell lines against the NCATS MIPE library collection: KMS21BM_JCRB cell viability assay (AID 1918974); conditions: ATP luminescence, 48 h; viability: at 45.8 µM (top of the series); also: potency is read from the fitted curve at half-maximal effect
Summary of the method: as §1

[19] = Quantitative High-Throughput drug screen in 47 multiple myeloma cell lines against the NCATS MIPE library collection: KMS20_JCRB cell viability assay (AID 1918973); also: nearly all actives have a fitted effect of over 45% in size
Summary of the method: as §1

Row | Structure (SMILES) | Potency [1] | Potency [2] | Potency [3] | Potency [4] | Potency [5] | Potency [6] | Potency [7] | Potency [8] | Potency [9] | Potency [10] | Potency [11] | Potency [12] | Potency [13] | Potency [14] | Potency [15] | Potency [16] | Potency [17] | Potency [18] | Potency [19]
1 | CC1C(=O)OC2C(O)C34C5CC(C(C)(C)C)C36C(OC(=O)C6O)OC4(C(=O)O5)C12O (stereo not drawn) | inactive | inactive | inactive | inactive | inactive | inactive | inactive | 0.0187 µM (active) | inactive | inactive | inactive | inactive | 23.5 µM (active) | – | – | – | – | – | –
2 | O=C(Nc1ncc(SCCN2CCCC2)s1)[C@]1(c2ccc(S(=O)(=O)C3CC3)cc2)C[C@@H]1C1CCCCC1 | 16.6 µM (active) | 23.5 µM (active) | 18.7 µM (active) | 7.43 µM (active) | 23.5 µM (active) | 5.26 µM (active) | 23.5 µM (active) | 14.8 µM (active) | 26.4 µM (active) | 16.6 µM (active) | 20.9 µM (active) | 23.5 µM (active) | 18.7 µM (active) | 16.6 µM (active) | 20.9 µM (active) | 20.9 µM (active) | 7.43 µM (active) | – | –
3 | CC[C@]1(O)C[C@H]2CN(CCC3=c4ccccc4=N[C]3[C@@](C(=O)OC)(c3cc4c(cc3OC)N(C)[C@H]3[C@@](O)(C(N)=O)[C@H](O)[C@]5(CC)C=CCN6CC[C@]43[C@@H]65)C2)C1 | 0.372 µM (active) | 0.0332 µM (active) | – | 0.296 µM (active) | 0.0047 µM (active) | 0.132 µM (active) | 0.0662 µM (active) | 0.132 µM (active) | – | – | 0.0083 µM (active) | 0.0023 µM (active) | 0.0053 µM (active) | 0.148 µM (active) | 0.166 µM (active) | – | 0.132 µM (active) | 0.0935 µM (active) | –
4 | CC1(C)OC2CC3C4CC(F)C5=CC(=O)C=CC5(C)C4C(O)CC3(C)[C@]2(C(=O)CO)O1 (stereo partly drawn) | inactive | inactive | 0.0833 µM (active) | inactive | – | – | inactive | inactive | – | inactive | 0.0023 µM (active) | inactive | 0.0209 µM (active) | – | inactive | 0.0166 µM (active) | 0.132 µM (active) | 0.0083 µM (active) | inactive
5 | CCCCC[C@H](O)C=C[C@H]1[C@H](O)CC(=O)[C@H]1CCCCCCC(=O)O | 7.43 µM (active) | inactive | 23.5 µM (active) | inactive | – | inactive | inactive | 8.33 µM (active) | inactive | inactive | inactive | inactive | – | – | inactive | 3.32 µM (active) | inactive | – | –
